SMILES strings stand for the structures. Entries with a potency or affinity are not part of this list. Records with an inconclusive call do not appear. Values without a mark were called inactive. Activity calls are given as the source filed them.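 How the source made its calls: active means signal loss with fitted half-maximal concentration at or below twice the top valid tested dose in every test run; inconclusive means runs disagree, flat 30 to 70% signal loss, or poor fit; inactive means all runs flat, opposite direction, or potency beyond limit.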

This assay in a line: general mammalian cell viability loss – inhibitor set, cherry-pick, set 2, cytotoxicity control for miR-122 modulator project, dose response (AID 720697).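 Further: 0% = median of neutral control wells and -100% = MG132 positive control wells.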 To be noted: HEK293T viability, CellTiter-Glo luminescence, 48 h; series mostly up to 26 µM. Background: Cellular ATP, detected with luciferase, serves as a proxy for viable cell number.
For `CC(C)(C)c1cc(NCCCn2ccnc2)n2ncc(-c3ccc(Cl)cc3)c2n1`, the compound was called inactive.

With `Cc1cccc(NC(=O)c2sc3nc(-c4ccc(F)cc4)cn3c2C)n1`, the compound was called inactive.

In the case of `COc1ccc(-c2nc(NC(=O)CSc3nnc(C)s3)ns2)cc1`, the compound was classed as inactive.

Regarding `COc1cccc(-c2nc(NCCN3CCOCC3)c3ccccc3n2)c1O`, the compound was called inactive.

On to `COCC(=O)N(C[C@@H]1[C@@H](c2ccccc2)[C@H](CO)N1C(=O)NC(C)C)C(C)C`, for which the outcome was inactive.

For the compound `COCC(=O)N1[C@@H](CO)[C@@H]2c3ccccc3N(C(=O)c3cccnc3)C[C@@H]21`, the compound was classed as inactive.

`c1ccc(-c2nnc3n2CCCC3)cc1`: the compound was called inactive.

On to `CC(C)NC(=O)Nc1ccc2c(c1)C(=O)N(C)[C@H]1CC[C@H](CC(=O)NCC(F)(F)F)O[C@H]1CO2`, for which the call was inactive.

For the compound `COCC(=O)N(C)C[C@H]1Oc2cc(-c3ccc(C#N)cc3)ccc2S(=O)(=O)N([C@H](C)CO)C[C@H]1C`, the result was inactive.

`CN1C(=O)c2cc(NC(=O)c3cccs3)ccc2OC[C@H]2O[C@@H](CC(=O)NCCN3CCCCC3)CC[C@H]21`: the compound was classed as inactive.

Regarding `CNC(=O)C[C@@H]1CC[C@@H]2[C@H](COc3ccc(NC(=O)NC(C)C)cc3C(=O)N2C)O1`, the compound was called inactive.

Regarding `COc1cccc(CNC(=O)C[C@@H]2CC[C@H]3[C@H](COc4ccc(NS(=O)(=O)c5ccccc5F)cc4C(=O)N3C)O2)c1`, the result was inactive.

Consider `CCCC(NS(=O)(=O)c1ccc(Br)cc1)C(=O)O` (centres undefined), for which the compound was classed as inactive.

Turning to `COc1ccc(S(=O)(=O)N(C)C[C@@H]2Oc3cc(-c4cccc(F)c4)ccc3S(=O)(=O)N([C@H](C)CO)C[C@H]2C)cc1`, the compound was classed as inactive.

Turning to `COc1ccccc1CNc1nc(Nc2ccccc2Cl)c2sccc2n1`, the outcome was inactive.

Turning to `COCC(=O)NC[C@H]1N[C@H](CO)[C@H]1c1ccc(C2=CCCC2)cc1`, the compound was called inactive.

Turning to `Fc1ccccc1-c1nc(-c2ccncc2)no1`, the activity change, negative = cytotoxicity was -1.62% [at 6 µM].

Consider `CCCN(C[C@@H]1N[C@@H](CO)[C@H]1c1ccc(-c2cccnc2)cc1)C(C)=O`, for which the call was inactive.

Consider `COCCN(C[C@@H]1[C@@H](c2ccccc2)[C@H](CO)N1C(=O)C1CCC1)C(C)=O`, for which the compound was called inactive.

Take `CC(=O)c1cccc(S(=O)(=O)NCC2CCCCC2)c1`: the result was inactive.

In the case of `CCCNC(=O)C[C@@H]1CC[C@H]2[C@H](COc3ccc(NC(=O)c4ccc(C(F)(F)F)cc4)cc3C(=O)N2C)O1`, the compound was classed as inactive.

For the compound `COc1ccc(C#Cc2ccc3c(c2)O[C@H](CN(C)C(=O)CN2CCOCC2)[C@H](C)CN([C@@H](C)CO)S3(=O)=O)cc1`, the result was inactive.

Regarding `CNC(=O)C[C@H]1CC[C@H]2[C@H](COc3ccc(NC(=O)c4cccc(F)c4)cc3C(=O)N2C)O1`, the outcome was inactive.

With `COc1cccc(CNC(=O)C[C@H]2CC[C@@H]3[C@@H](COc4ccc(NC(C)=O)cc4C(=O)N3C)O2)c1`, the compound was classed as inactive.

In the case of `CN[C@H]1C[C@H]2c3[nH]c4ccc(-c5ccc(OC)cc5)cc4c3CCN2C(=O)[C@H]1[C@H](C)O`, the compound was classed as inactive.

Turning to `CN1C(=O)c2cc(NC(=O)c3ccc4c(c3)OCO4)ccc2OC[C@@H]2O[C@@H](CC(=O)O)CC[C@@H]21`, the result was inactive.

For the compound `Cc1ccc(NCC(=O)c2ccccc2)cc1Cl`, the compound was classed as inactive.

In the case of `COc1cccc(C(=O)Nc2ccc3c(c2)C(=O)N(C)[C@H]2CC[C@H](CC(=O)NCc4ccc(F)cc4)O[C@@H]2CO3)c1`, the outcome was inactive.

Take `CC(C)NC(=O)N1[C@H](CO)[C@@H](c2ccccc2)[C@@H]1CNC(=O)CN(C)C`: the compound was classed as inactive.

For the compound `COCC(=O)Nc1ccc2c(c1)C(=O)N(C)[C@@H]1CC[C@H](CC(=O)NCc3ccccc3F)O[C@H]1CO2`, the outcome was inactive.

As to `CN(C)CCNc1ncnc2c1sc1nc(N3CCOCC3)c3c(c12)CC(C)(C)SC3`, the outcome was inactive.

For `COCC(=O)N(C[C@@H]1N[C@H](CO)[C@H]1c1ccc(-c2cccnc2)cc1)C(C)C`, the compound was classed as inactive.

As to `CC(C)NC(=O)Nc1ccc2c(c1)C(=O)N(C)[C@@H]1CC[C@H](CC(=O)NCC(F)(F)F)O[C@H]1CO2`, the result was inactive.

In the case of `Cc1cc(C(F)F)n2ncc(C(=O)NCCc3ccccc3Cl)c2n1`, the result was inactive.

Take `CCC(=O)N(C)C[C@H]1Oc2cc(C#CC3CCCCC3)ccc2S(=O)(=O)N([C@@H](C)CO)C[C@H]1C`: the compound was called inactive.

For `CCCNC(=O)C[C@@H]1CC[C@@H]2[C@@H](COc3ccc(NC(=O)Nc4ccccc4F)cc3C(=O)N2C)O1`, the call was inactive.

Take `CCCCNC(=O)Nc1nnc(-c2ccc(OCC)cc2)o1`: the compound was called inactive.

With `C/C=C/c1ccc([C@@H]2[C@@H](CO)N(C(C)=O)[C@@H]2CN(CC)C(=O)CN(C)C)cc1`, the outcome was inactive.

`O=C(Nc1ccccc1)N1C[C@@H]2[C@H](c3ccccc31)[C@H](CO)N2C(=O)c1ccncc1`: the compound was classed as inactive.

For the origin of these results see PubChem BioAssay AID720697 (Broad Institute, 2013).
